ATXN2 expr inh = Primary qHTS for Inhibitors of ATXN expression. HEK-293 ATXN2-luciferase reporter, luminescence, 24 h. Potency, µM (top dose mostly 57 µM), without a hit: at the highest dose activity change, negative = inhibition, actives largely listed as inhibitors. 0.72% of 360,000 active; note: % is set by controls: 0 for no effect and ±100 for the full control effect; nearly all actives have a fitted effect of over 55% in size
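qHTS (up to 57 uM final) was run with 24 h compound exposure of reporter cells at 37 °C. Each well was multiplexed: SteadyGlo luminescence measured ATXN2-luciferase expression after a fluorogenic Gly-Phe-AFC viability readout (25 uM final).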
TDP1 cell CPT = qHTS for Inhibitors of human tyrosyl-DNA phosphodiesterase 1 (TDP1): qHTS in cells in presence of CPT. chicken DT40 Tdp1-/-;hTDP1 cells + 20 nM CPT, ATP luminescence, 48 h. Potency, µM (doses to about 46.2 µM), inactives show at the highest dose activity change, negative = growth inhibition, most hits filed as inhibitors. 12% of 420,000 active; note: % is set by controls: 0 for no effect and ±100 for the full control effect; nearly all actives have a fitted effect of over 55% in size
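Chicken DT40 Tdp1-/- cells stably complemented with human TDP1 were seeded at 400 cells/well in medium containing 20 nM camptothecin, exposed to pin-transferred compounds, and grown at 37 °C for at least 48 hr. Viability was read as ATP luminescence.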
S2 tox = Viability Counterscreen for Primary qHTS for Inhibitors of ATXN expression; S2 cells (HEK-293 line with an ATXN2-luciferase reporter) viability, CellTiter-Fluor protease fluorescence, 24 h; Potency, µM (highest dose often 56.7 µM), usual class: cytotoxic; 0.49% of 400,000 active; AID 651635, 2014; note: nearly all actives have a fitted effect of over 40% in size
TDP1 cell noCPT = qHTS for Inhibitors of human tyrosyl-DNA phosphodiesterase 1 (TDP1): qHTS in cells in absence of CPT; DT40 Tdp1-/- hTDP1 cells, no CPT, ATP luminescence, 48 h; Potency, µM (titrated, usually from 46.2 µM), inactives show at the highest dose activity change, negative = growth inhibition, most hits filed as inhibitors; 15% of 420,000 active; note: % is set by controls: 0 for no effect and ±100 for the full control effect; nearly all actives have a fitted effect of over 55% in size
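Camptothecin absent (DMSO only). Human TDP1-complemented DT40 knockout cells, 400 cells/well, 37 °C for minimum 48 hr; ATP measured via CellTiter-Glo, 30 min dark incubation, luminescence.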
HepG2 tox = qHTS for Inhibitors of TGF-b: Cytotox Counterscreen; HepG2 CAGA-GFP viability, ATP luminescence, 18 h; Potency, µM (series often up to 46.1 µM), inactives show top-dose activity change, negative = cytotoxicity, usual class: cytotoxic; 0.76% of 410,000 active
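HepG2 CAGA-GFP cells (1000/well, DMEM with 1% FBS) received compound, then TGF-beta at 500 pg/mL final, and were incubated 18 hours at 37 degrees C. Viability was read by CellTiter-Glo luminescence. Media-only wells were set as complete cell-killing and DMSO as no toxicity.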
TGFb inhibitor = qHTS for Inhibitors of TGF-b; HepG2 CAGA-GFP TGF-b/SMAD3 reporter, GFP fluorescence, 18 h; TGF-beta stimulated, 500 pg/mL final; 1.2% of 410,000 active; AID 588855, 2011; Potency, µM (doses to about 46.1 µM), for the others: at the top dose activity, negative = inhibition, most hits filed as inhibitors; note: % is set by controls: 0 for no effect and ±100 for the full control effect; nearly all actives have a fitted effect of over 65% in size
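Cell-based qHTS in HEPG2 carrying a CAGA-GFP Smad reporter; compounds added before 500 pg/mL final TGF-beta, 18 h incubation at 37 degrees C, GFP fluorescence quantified per cell by imaging cytometry.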
Numbers without * were called inactive; i = inactive; ? = inconclusive; · = no result given; ! = a repeat was not active; [ ] = dose if it differs, or a comment. Compounds with a hit are over-represented: about 17% of the library has one in this group of screens. Calls come from the whole dose curve; as a rule, active = well fitted curve in the direction sought with a large enough effect; inconclusive = small, poorly fitted or top-dose-only effect, or another doubt; inactive = no such curve, though single readings can be large; an effect the other way counts as inactive or inconclusive. Potency is the fitted concentration of half-maximal effect.

SMILES | ATXN2 expr inh | TDP1 cell CPT | S2 tox | TDP1 cell noCPT | HepG2 tox | TGFb inhibitor
CCn1cc(C2=NC(CC(C)C)CO2)c2ccccc21 (stereo unspecified) | 12.6% | ? | i | 14.6µM* | -5.4% | -20.2%
Cc1ccc(S(=O)(=O)N(CC(=O)N2CCCCCC2)c2ccccc2F)cc1 | 5.3% | ? | i | -14.1% | 0.6% | 5.4%
CCCNC(=O)C1(S(=O)(=O)c2ccccc2)CC=CC1 | 6.3% | -8.7% | i | -9.8% | 25.1% | 16.6%
CC(C)(C)c1ccc(-c2cn(-c3ccc(Br)cc3)c3[n+]2CCCS3)cc1 | -21.9% | 0.164µM* | i | 0.184µM* | -21.2% | 10µM*
CCOC(=O)[C@@H]1[C@H]2COc3ccc(Br)cc3[C@@H]2N2C(=O)N(c3ccc(Cl)cc3)C(=O)[C@]12C | -6.5% | -3.9% | i | ? | 3.2% | -0.4%
Cc1nc2cc(C(=O)N3c4ccccc4CC3C)ccc2s1 (stereo unspecified) | 3.3%[11.3 µM] | ? | i | 16.4µM* | 2.7% | 0.0%
COc1ccc(N=C2SCC(=O)N2CCc2ccc(OC)c(OC)c2)cc1 | -35.3% | ? | i | 25.9µM* | -40.5% | -27.2%
CCOC(=O)C1(Cc2cccc(OC)c2)CCN(C/C=C/c2ccc(OC)cc2)CC1 | ? | 5.8µM* | ? | 5.17µM* | -23.5% | -2.4%
O=C(Nc1c2c(nn1-c1ccc(Cl)cc1)CS(=O)(=O)C2)c1cccc(Cl)c1 | ? | 16.4µM* | i | 20.6µM* | -31.9% | ?
COc1cc(C(=O)OCCCN2CCOCC2)ccc1O | -13.2%[11.3 µM] | 25.8% | i | 1.2% | 3.0% | 7.3%
CSc1ccc(CN2C(=O)NC3(CCCCC3)C2=O)cc1 | -18.6% | 19.5% | i | ? | -35.9% | -5.3%
O=C(O)CSc1ncnc2scc(-c3ccccc3)c12 | -12.2% | 10.3% | i | 1.7% | -6.3% | -24.1%
COC(=O)c1ccccc1NC(=O)c1cc2nc(-c3ccccc3)cc(-c3ccccc3)n2n1 | -3.3% | · | i | · | -1.3% | 0.8%
COc1ccc(N(C2=NCCCS2)S(=O)(=O)c2ccc(C(C)(C)C)cc2)cc1 | 1.7% | -20.1% | i | ? | -1.3% | -3.7%
O=C1Nc2ccccc2N(C(=O)c2ccc(-c3ccccc3)cc2)C1c1nc2ccccc2[nH]1 (stereo unspecified) | -28.2% | ? | ? | 20.6µM* | · | ·
C=CCc1cc(Cl)ccc1OCCCNCCO | · | ? | i | 16.4µM* | -29.9% | -15.0%
Cc1ccc(S(=O)(=O)c2cc3c(=O)n4cccc(C)c4nc3n(CC3CCCO3)c2=N)cc1C (stereo unspecified) | 10.1% | 5.8µM* | i | 6.51µM* | -19.8% | -0.5%
O=C(CNC(=S)N(Cc1ccccc1F)C1CCCCC1)NCC1CCCO1 (stereo unspecified) | -29.6% | ? | i | ? | -42.2% | -27.4%
Cc1onc(-c2ccccc2)c1-c1csc(N/N=C/c2ccccc2)n1 | -4.0% | ? | i | 11.6µM* | -20.8% | -12.7%
Cc1ccc(S(=O)(=O)N/N=C\c2ccc3c(c2)OCO3)cc1C | -9.1% | 1.5% | i | -16.5% | -12.2% | -25.0%
CC(=O)c1cccc(CN2CCC(C(=O)Nc3ccc(-c4cccc(C)c4)cc3)CC2)c1 | ? | 10.3µM* | ? | 6.51µM* | -107.5% | ?
COC(=O)c1cnn2c(C(F)(F)F)cc(-c3ccc(F)cc3)nc12 | -12.4% | 2.2% | i | -24.0% | -3.2% | 7.4%
O=C1/C(=C\c2cccc(O)c2O)SC(=S)N1Cc1ccccc1 | ? | ? | · | 23.1µM* | -60.5% | ?
COc1cc(C(=O)OCC(=O)NC2CCCCCC2)ccc1OCC(C)C | -17.7% | ? | ? | 3.26µM* | -60.5% | ?
Cc1nn(-c2ccccc2)c(Oc2ccccc2)c1C=O | · | 16.4µM* | ? | 13µM* | -9.1% | 4.2%
SMILES | ATXN2 expr inh | TDP1 cell CPT | S2 tox | TDP1 cell noCPT | HepG2 tox | TGFb inhibitor
O=C1[C@H]2[C@@H]3CCN1CCC[C@@H]2C=C[C@@H]3c1ccc(Br)cc1 | -19.6% | ? | i | 18.4µM* | · | ·
CCOc1ccccc1NC(=O)Cn1c(=O)ccc2cc(S(=O)(=O)N3CCC(C)CC3)ccc21 | -10.2% | ? | i | 25.9µM* | -7.4% | ?
C[C@@H](C(=O)Nc1ccc2ccccc2c1)[C@@H]1C[C@@]1(C)[C@@H](NC(=O)c1cnccn1)c1ccccc1 | -14.5% | 25.9µM* | ? | ? | -20.9% | -11.7%
Cc1cccn2c(=O)c3cc(C(=O)NCCCn4ccnc4)n(C)c3nc12 | 1.4% | -13.2% | i | ? | -1.4% | 0.0%
COc1cc2oc(=O)cc(-c3ccc(-c4ccc(C#N)cc4)cc3)c2c(OC)c1OC | -5.7% | 7.31µM* | i | 8.2µM* | -33.8% | ?
COc1cccc(C(=O)NC(=O)Nc2ccc(-n3nc(C(F)(F)F)cc3C(F)(F)F)cc2)c1 | 6.7% | -14.8% | i | -13.2% | -22.0% | -8.5%
Cc1cc(-c2ccco2)c(C#N)c2nc3ccccc3n12 | 0.0% | 14.6µM* | ? | 18.4µM* | 9.4% | 6.5%
CON=C(C(=O)N[C@@H]1C(=O)N2C(C(=O)O)=C(CSC(=O)c3ccco3)CS[C@H]12)c1csc(N)n1 | 2.2% | · | · | · | · | ·
O=C(NCCN1CCCCC1)Nc1ccc(Br)cc1 | -2.6% | 4.1% | i | -7.5% | -5.9% | ?
COc1ccc(OC)c(/C=N/Nc2nc(C)cc(=O)[nH]2)c1 | -27.7% | -0.7% | i | ? | -24.8% | 2.3%
Cc1cccc(Nc2ncnc(N)n2)c1 | 14.1% | 4.7% | i | 12.6% | -4.1% | -10.6%
Cn1c(=O)c2ncn(CC(=O)Nc3ccc(N4CCOCC4)cc3)c2n(C)c1=O | -0.1% | -1.9% | ? | -1.1% | -1.2% | 32.8%
CCOC(=O)c1ccc(NC(=O)Cc2ccc(-n3c(CC)nc4cccnc43)cc2)cc1 | · | 18.4µM* | · | 25.9µM* | 1.2% | ?
O=C1NNC(=O)C1c1ccccc1 | 12.0% | -0.8% | i | 1.2% | 9.0% | 14.9%

Assay outcomes deposited in PubChem by National Center for Advancing Translational Sciences (NCATS).
